For eight compounds, growth results are on record in PubChem BioAssay (NCI).

About 83,000 compounds went through this panel and 20% of them were active in at least one assay; those are over-represented in the sample as a whole.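 48-hour exposure, single concentration, 96-well plates; percent growth endpoint where 0 means no net growth. Active: below 10.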 Values without a mark were called inactive. Activity calls are given as the source filed them.

Some test systems named below: NCI-H23 lung; NCI-H226 lung; NCI-H322M lung; HOP-62 NSCLC; NCI-H460 lung; NCI-H522 lung; A549/ATCC NSCLC; 786-0 renal; COLO 205 colon; DU-145 prostate; K-562 leukemia; MALME-3M melanoma; MDA-MB-231 breast; RXF 393 renal; SF-268 CNS; SF-295 CNS; SF-539 CNS; UACC-257 melanoma; M14 melanoma.
Common to all, as to assay: NCI-60 one-dose screen, 48 h (100 = growth as untreated, 0 = no growth, -100 = all killed)
Common to all, as to conditions: 10 µM unless noted

`Cn1cc(-c2nc(N)nnc2-c2c[nH]c3ccc(Br)cc23)c2cc(Br)ccc21`: the growth in the test on NCI-H23 lung is 48.7%; with NCI-H226 lung, 79.9%; in the test on NCI-H322M lung, 68.4%; in the test with HOP-62 NSCLC it was 59.6%; with NCI-H460 lung, 17.3%; with NCI-H522 lung, 11.6%. Also, the growth is 49.7% with A549/ATCC NSCLC; 51.1% in the test on 786-0 renal; 36.3% in the test on COLO 205 colon; 64.8% in the test on DU-145 prostate; 12.2% in the test with K-562 leukemia; 43% in the test on MALME-3M melanoma. In addition, the growth in the test on MDA-MB-231 breast is 62.5%; in the test with RXF 393 renal it was 39.8%; with SF-268 CNS it was 61.3%; with SF-295 CNS it was 11.7%; in the test with SF-539 CNS, 43.8%; with UACC-257 melanoma it was 82.9%. Moreover, in the test with M14 melanoma, the growth is 20.7%.

With `Clc1ccc(N/N=c2/oc3ccccc3cc2-c2cc3ccccc3[nH]2)cc1`, the growth with NCI-H23 lung is 64.4%; with NCI-H226 lung, 77.7%; in the test with NCI-H322M lung, 78.6%; with HOP-62 NSCLC, 75.9%; in the test on NCI-H460 lung, 85.2%; with NCI-H522 lung, 77.1%. The growth with A549/ATCC NSCLC was 76.2%; with 786-0 renal, 87.7%; in the test with COLO 205 colon, 95.8%; with DU-145 prostate it was 88.6%; with K-562 leukemia, 67%; with MALME-3M melanoma, 55.3%. Besides, the growth was 67.1% in the test with MDA-MB-231 breast; 76% with RXF 393 renal; 85.1% in the test with SF-268 CNS; 71% with SF-295 CNS; 87.3% in the test on SF-539 CNS; 84.1% with UACC-257 melanoma. Further, the growth in the test with M14 melanoma was 66.5%.

For the compound `Cc1ccc(NC(=O)N[C@@H](Cc2cc(F)cc(F)c2)C(=O)NC2C(=O)N3C[C@H](O)C[C@H]3C(=O)N3CCCC[C@H]3C(=O)N[C@@H](CO)C(=O)N3C[C@H](C)C[C@H]3C(=O)O[C@H]2C)c(F)c1` (some centres not stated), the growth with NCI-H23 lung was 28.2%; with NCI-H226 lung, 8.45% (active); in the test with NCI-H322M lung, 70.7%; in the test on HOP-62 NSCLC it was 48.3%; in the test with NCI-H460 lung, 37.3%; in the test on NCI-H522 lung it was 26.9%. The growth was 73.4% in the test on A549/ATCC NSCLC; 93.6% with 786-0 renal; -11.9% (active) with COLO 205 colon; 37.7% in the test on DU-145 prostate; 27.9% in the test on K-562 leukemia; 50.7% in the test on MALME-3M melanoma. Besides, the growth was 38.8% in the test with MDA-MB-231 breast; 100% in the test with RXF 393 renal; 35.5% in the test on SF-268 CNS; 78.7% with SF-295 CNS; 43.5% with SF-539 CNS; 25.4% in the test with UACC-257 melanoma. In addition, the growth with M14 melanoma is 58.4%.

For `COc1ccc(/C=C/C(=O)c2cc(S(N)(=O)=O)c(OC)cc2OC)cc1`, the growth with NCI-H23 lung was 74.7%; in the test with NCI-H226 lung, 100%; in the test with NCI-H322M lung it was 77.2%; in the test on HOP-62 NSCLC it was 83%; with NCI-H460 lung it was 69.8%; in the test with NCI-H522 lung, 78%. In addition, the growth with A549/ATCC NSCLC is 84.3%; in the test on 786-0 renal, 88.1%; with COLO 205 colon, 92.6%; with DU-145 prostate it was 17.3%; in the test with K-562 leukemia, 26.1%; in the test on MALME-3M melanoma, 98%. For the same compound, the growth with MDA-MB-231 breast is 64.6%; with RXF 393 renal, 40.1%; in the test with SF-268 CNS, 80.7%; in the test on SF-295 CNS, 93.2%; in the test on SF-539 CNS it was 76.4%; in the test with UACC-257 melanoma, 87.9%. For the same compound, the growth in the test on M14 melanoma was 84.3%.

`O=C(Cn1c(-c2ccccc2)nc2cc(Cl)c(Cl)cc21)N=Nc1c(O)[nH]c2ccc(Cl)cc12`: the growth with NCI-H23 lung is 68.7%; in the test with NCI-H226 lung, 37.3%; in the test on NCI-H322M lung it was 94.6%; with HOP-62 NSCLC, 86.5%; in the test with NCI-H460 lung, 65.8%; in the test on NCI-H522 lung, 72.1%. Moreover, the growth in the test on A549/ATCC NSCLC is 73.8%; in the test with 786-0 renal it was 96.2%; in the test with COLO 205 colon, 66.6%; in the test on DU-145 prostate it was 75.7%; in the test with K-562 leukemia, 63.2%; with MALME-3M melanoma it was 81.6%. Further, the growth in the test on MDA-MB-231 breast is 85%; in the test with RXF 393 renal it was -5.08% (active); in the test with SF-268 CNS it was 104%; in the test with SF-295 CNS it was 77.7%; with SF-539 CNS, 79.4%; in the test on UACC-257 melanoma, 84.4%. The growth in the test with M14 melanoma was 60.7%.

Regarding `COc1ccc([C@@H]2[C@@H](O)C(=O)N2c2cc(OC)c(OC)c(OC)c2)cc1F`, the growth was 15.9% in the test on NCI-H23 lung; 36.9% in the test on NCI-H226 lung; 52.4% in the test with NCI-H322M lung; 28.3% with HOP-62 NSCLC; 2.68% (active) in the test with NCI-H460 lung; -49.6% (active) in the test on NCI-H522 lung. Also, the growth in the test on A549/ATCC NSCLC was 20.2%; in the test on 786-0 renal it was 10%; with COLO 205 colon, -79.8% (active); in the test on DU-145 prostate it was 12.3%; with K-562 leukemia, 8.16% (active); in the test with MALME-3M melanoma, 64.1%. In addition, the growth in the test on MDA-MB-231 breast was 21.3%; in the test with RXF 393 renal, 24.9%; in the test on SF-268 CNS, 32%; in the test on SF-295 CNS it was 5.85% (active); with SF-539 CNS it was -0.902% (active); in the test on UACC-257 melanoma, 58.6%. For the same compound, the growth in the test on M14 melanoma is 3.94% (active).

Take `COc1ccc2[nH]cc(-c3csc4nc(-c5ccccc5)cn34)c2c1`: the growth is 30.8% with NCI-H23 lung; 31.4% in the test with NCI-H226 lung; 64.6% with NCI-H322M lung; 24.5% in the test with HOP-62 NSCLC; 2.01% (active) with NCI-H460 lung; -34% (active) in the test on NCI-H522 lung. Besides, the growth with A549/ATCC NSCLC is 29.9%; with 786-0 renal it was 51.6%; with COLO 205 colon, -32.6% (active); in the test on DU-145 prostate it was 18.4%; with K-562 leukemia, 11.2%; in the test on MALME-3M melanoma, 54.2%. Moreover, the growth in the test on MDA-MB-231 breast was 20.8%; in the test on RXF 393 renal, -15.7% (active); with SF-268 CNS it was 41.1%; with SF-295 CNS, -2.19% (active); with SF-539 CNS it was -6.33% (active); in the test on UACC-257 melanoma it was 60.4%. Moreover, in the test on M14 melanoma, the growth is 11.6%.

For the compound `O=S(=O)(Nc1cccc2ccccc12)c1ccc(-c2cnc(C3CC3)o2)cc1`, the growth was 23.2% in the test on NCI-H23 lung; 64.6% in the test on NCI-H226 lung; 40.4% in the test on NCI-H322M lung; 39.3% in the test with HOP-62 NSCLC; 11.2% in the test with NCI-H460 lung; 21.9% with NCI-H522 lung. Also, the growth was 27.2% in the test with A549/ATCC NSCLC; 50.2% with 786-0 renal; 9.76% (active) in the test on COLO 205 colon; 15.3% in the test with DU-145 prostate; 8.55% (active) in the test with K-562 leukemia; 61.4% with MALME-3M melanoma. Further, the growth was 27.6% in the test with MDA-MB-231 breast; 7.94% (active) in the test on RXF 393 renal; 55.5% in the test on SF-268 CNS; 0.665% (active) with SF-295 CNS; 7.47% (active) with SF-539 CNS; 69% in the test on UACC-257 melanoma. For the same compound, the growth in the test with M14 melanoma is 14.5%.
